Measured values as given in PubChem BioAssay AID933 (National Center for Advancing Translational Sciences (NCATS), 2007).
Records with an inconclusive call do not appear. Where a call stands in place of a potency, no number is given. A number with no mark means an inactive call. Calls of active or inactive are those of the source. Calls come from the whole dose curve; as a rule, active = well fitted activation curve with a large enough effect in the signal ratio, with a control signal flat; inconclusive = small, poorly fitted or top-dose-only effect, or a change in a side signal; inactive = flat fitted curve, though single readings scatter; the % refers to the signal ratio.

Biological target: Thyrotropin receptor (Homo sapiens) (UniProt P16473)
Test: Secondary Concentration-Response Assay for Agonists of the Thyroid Stimulating Hormone Receptor: HTRF Activity Detection
How it was run: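 cAMP accumulation was detected by antibody-based HTRF, excitation 330 nm, emissions 615 and 660 nm. Compounds acted for 30 min at room temperature on stably TSHR-transfected HEK 293 cells, with phosphodiesterase inhibitor RO 20-1724 (100 uM) in the medium.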
Potency is the fitted concentration of half-maximal effect.

Sequence of Thyrotropin receptor (Homo sapiens) (P16473 whole entry, looked up): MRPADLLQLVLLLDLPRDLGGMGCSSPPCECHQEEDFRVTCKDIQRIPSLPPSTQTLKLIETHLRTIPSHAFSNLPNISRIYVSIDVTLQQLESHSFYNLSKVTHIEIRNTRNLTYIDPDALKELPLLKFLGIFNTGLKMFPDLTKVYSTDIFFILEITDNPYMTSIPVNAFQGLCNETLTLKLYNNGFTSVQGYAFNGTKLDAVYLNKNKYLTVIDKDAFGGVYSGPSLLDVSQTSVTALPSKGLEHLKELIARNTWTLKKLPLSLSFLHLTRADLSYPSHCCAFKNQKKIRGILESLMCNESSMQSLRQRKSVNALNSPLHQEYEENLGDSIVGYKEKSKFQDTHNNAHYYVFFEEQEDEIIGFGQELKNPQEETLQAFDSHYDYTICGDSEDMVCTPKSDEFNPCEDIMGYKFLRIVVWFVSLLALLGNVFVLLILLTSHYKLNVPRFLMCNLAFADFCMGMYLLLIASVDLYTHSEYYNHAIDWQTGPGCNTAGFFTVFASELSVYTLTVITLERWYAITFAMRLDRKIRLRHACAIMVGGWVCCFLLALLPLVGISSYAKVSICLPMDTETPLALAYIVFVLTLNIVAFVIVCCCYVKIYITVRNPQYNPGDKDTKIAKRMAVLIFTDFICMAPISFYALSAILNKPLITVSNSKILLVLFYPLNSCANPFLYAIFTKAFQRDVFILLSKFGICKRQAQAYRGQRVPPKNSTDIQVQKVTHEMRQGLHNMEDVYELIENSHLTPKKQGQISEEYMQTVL

Row | SMILES | activation | Potency
1 | COC(=O)c1cc(NC2c3ccccc3C(=O)N2c2cccnc2)cc(C(=O)OC)c1 (stereo not given) | -0.103% [at 0.00035 µM] | 
2 | CC1(C)c2ccccc2N2CCC(=O)NC21/C=C/c1ccco1 (stereo not given) | 0.369% [at 0.00035 µM] | 
3 | COc1ccc(C2Nc3ccccc3C(=O)N2Cc2ccco2)cc1CN1C(=O)c2ccccc2C1=O (stereo not given) |  | inactive
4 | CCCN1C(=O)c2ccccc2NC1c1ccc(OC)cc1OC (stereo not given) |  | inactive
5 | O=C(COC(=O)C1c2ccccc2Oc2ccccc21)Nc1ccc2c(c1)OCO2 | 0.151% [at 0.00035 µM] | 
6 | COc1ccc(C2Nc3ccccc3C(=O)N2Cc2cccnc2)cc1COc1ccc(NC(C)=O)cc1 (stereo not given) |  | 35.5 µM (active)
7 | O=C(c1cccs1)N(Cc1ccco1)c1ccc(O)cc1 |  | inactive
8 | Nc1ccccc1C(=O)NCc1ccco1 |  | inactive
9 | COc1ccc(CN(Cc2ccccc2)C(C)=O)cc1COc1ccc(NC(C)=O)cc1 |  | inactive
10 | COc1ccc(C(=O)O)cc1COc1ccc(NC(C)=O)cc1 |  | inactive
11 | COC(=O)C1=C(C)OC(N)=C(C#N)C1C1CCCCC1 (stereo not given) | -0.764% [at 0.00035 µM] | 
12 | CC1(C)CC(=O)C2=C(C1)OC(N)=C(C#N)C2CCc1ccccc1 (stereo not given) | -0.482% [at 0.00035 µM] | 
13 | COc1ccc(C2Nc3ccccc3C(=O)N2c2ccc(C)cc2)cc1Cn1nnc2ccccc21 (stereo not given) |  | inactive
14 | O=C1c2ccccc2NC(c2ccc(F)cc2)N1Cc1ccco1 (stereo not given) |  | inactive
15 | COc1ccc(C2Oc3ccccc3C(=O)N2Cc2ccccc2)cc1COc1ccc(NC(C)=O)cc1 (stereo not given) |  | 12.6 µM (active)
